{"source": "the OligoGym collection", "data": [{"molecular_target": "IL16", "assay": "pooled miR-30 sensor sort-seq; sequence = guide strand", "conditions": "shRNA", "values": [{"sequence": "TTTGTTCTGAGGCTGCTCCTTT", "sensor-assay potency score (higher = more potent)": 0.156}, {"sequence": "TAGATCAGGAACACTGCTGGGC", "sensor-assay potency score (higher = more potent)": 0.521}, {"sequence": "TTTCTCCTGATGACAATCGTGA", "sensor-assay potency score (higher = more potent)": -0.801}]}, {"molecular_target": "IL18RAP", "assay": "pooled miR-30 sensor sort-seq; sequence = guide strand", "conditions": "shRNA", "values": [{"sequence": "TCATCTTGACACAACAGGCTAC", "sensor-assay potency score (higher = more potent)": 0.09}, {"sequence": "TTTCAGTGTTTGATCATCCAAG", "sensor-assay potency score (higher = more potent)": -0.42}, {"sequence": "TATTTTCTGATTCTGCTCGGAC", "sensor-assay potency score (higher = more potent)": -0.239}, {"sequence": "TCTCACTTGAACAACAGCTCTG", "sensor-assay potency score (higher = more potent)": 0.299}, {"sequence": "TTAACTTCTAAAATCATCTTGA", "sensor-assay potency score (higher = more potent)": 1}, {"sequence": "TTGTAGTTCAAAGATACTGGGT", "sensor-assay potency score (higher = more potent)": -0.0545}, {"sequence": "ATAAACTTCATCCACTACGATT", "sensor-assay potency score (higher = more potent)": -1.45}, {"sequence": "TTGGACATCAGATAGGTCGTTA", "sensor-assay potency score (higher = more potent)": 0.111}, {"sequence": "TTTCTGTTCTACTGAGTCCTTT", "sensor-assay potency score (higher = more potent)": -0.456}, {"sequence": "TTCTGTTCTACTGAGTCCTTTC", "sensor-assay potency score (higher = more potent)": -0.716}, {"sequence": "TTTGAATTTCCTATCAGCCTGA", "sensor-assay potency score (higher = more potent)": 0.608}, {"sequence": "TTGTTTTCTAAAACATCAGGAA", "sensor-assay potency score (higher = more potent)": -0.521}]}, {"molecular_target": "IL32", "assay": "pooled miR-30 sensor sort-seq; sequence = guide strand", "conditions": "shRNA", "values": [{"sequence": "TTTTTCAAGTAGAGGAGTGAGC", "sensor-assay potency score (higher = more potent)": -0.743}, {"sequence": "TAGGACTGGAAAGAGGACATGA", "sensor-assay potency score (higher = more potent)": 0.275}, {"sequence": "ATAAAATCTTTCTATGGCCTGG", "sensor-assay potency score (higher = more potent)": -0.133}, {"sequence": "TTTATCATAAAATCTTTCTATG", "sensor-assay potency score (higher = more potent)": -1.15}, {"sequence": "TTTGAAGTCGTCCTCCAGCTCT", "sensor-assay potency score (higher = more potent)": -0.749}, {"sequence": "TAGAGGAGTGAGCTCTGGGTGC", "sensor-assay potency score (higher = more potent)": -1.21}, {"sequence": "TTTTATCATAAAATCTTTCTAT", "sensor-assay potency score (higher = more potent)": -0.484}, {"sequence": "TTGCGGGATCCTCAACATCCGG", "sensor-assay potency score (higher = more potent)": -1.68}, {"sequence": "TGAAGTCGTCCTCCAGCTCTGC", "sensor-assay potency score (higher = more potent)": -1.04}, {"sequence": "TAAAATCTTTCTATGGCCTGGT", "sensor-assay potency score (higher = more potent)": 0.537}, {"sequence": "TGCGGGATCCTCAACATCCGGG", "sensor-assay potency score (higher = more potent)": -0.63}, {"sequence": "TAGGACTTGTCACAAAAGCTCT", "sensor-assay potency score (higher = more potent)": -1.15}]}, {"molecular_target": "IL5", "assay": "pooled miR-30 sensor sort-seq; sequence = guide strand", "conditions": "shRNA", "values": [{"sequence": "TTTGACTCTCCAGTGTGCCTAT", "sensor-assay potency score (higher = more potent)": -0.108}, {"sequence": "TTCTTCAGTGCACAGTTGGTGA", "sensor-assay potency score (higher = more potent)": -1.09}, {"sequence": "TTCTTTATTAAGGACAAGTTTT", "sensor-assay potency score (higher = more potent)": -1.48}, {"sequence": "TACAGGAACAGGAATCCTCAGA", "sensor-assay potency score (higher = more potent)": -0.449}, {"sequence": "TTGCACAGTTTGACTCTCCAGT", "sensor-assay potency score (higher = more potent)": -0.479}, {"sequence": "TTTTATGTACAGGAACAGGAAT", "sensor-assay potency score (higher = more potent)": -1.18}, {"sequence": "TTTTGAATAGTCTTTCCACAGT", "sensor-assay potency score (higher = more potent)": -0.99}, {"sequence": "TCTTTCACCAATGCACTTGTGG", "sensor-assay potency score (higher = more potent)": -0.0823}, {"sequence": "TATTTCTTTATTAAGGACAAGT", "sensor-assay potency score (higher = more potent)": -0.457}, {"sequence": "TACACCAAGAAACTCTTGCAGG", "sensor-assay potency score (higher = more potent)": -0.92}, {"sequence": "TTACTCTCCGTCTTTCTTCTCC", "sensor-assay potency score (higher = more potent)": 0.308}, {"sequence": "TTGAATAGTCTTTCCACAGTAC", "sensor-assay potency score (higher = more potent)": 0.569}]}]}
